These results are taken from PubChem BioAssay.

The nature of assay [1]: stimulators of nuclear beta-catenin in C2C12, primary screen, imaging, WNT3A-conditioned medium, mouse C2C12, NPC library (AID 1117326; in the data active = nuclear beta-catenin stimulation mostly above about 4.2%, no sharp cut-off; inactive = mostly below about 10%; note: reference of the scale not given here). To be noted: stronger effect = higher value.
Assay [2] is described as follows: stimulators of insulin release from INS-1E, primary screen, cell-based, 5 mM glucose, NPC library (AID 1117329;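 active = compound raises insulin release from rat beta cells at 5 mM glucose, no numeric limit stated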; note: reference of the scale not given here). The following applies: rat INS-1E insulin secretion, at 10 µM, stronger effect = higher value.
Assay [3] can be described thus: growth inhibition of GSK3B-pretreated HCT116 cells – cell-based, CellTiter-Glo, 0.2 to 20 µM (AID 1117336;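 active = compounds lowering colon cancer cell viability after pretreatment blocking the GSK3B kinase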). The following applies: HCT116 viability after GSK3B inhibitor, at 20 µM, stronger effect = higher value. Background: Cellular ATP, detected with luciferase, serves as a proxy for viable cell number.
A short description of assay [4]: inhibition of endothelial tube formation, primary screen, imaging, VEGF stimulated, CD31 staining, tube area, NPC library (AID 1117340;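 active = compound that reduces growth-factor-driven endothelial tube area in a mixed cell culture, no cutoff stated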). To be noted: VEGF-stimulated ADSC/ECFC co-culture, at 10 µM, stronger effect = higher value.
Assay [5] in a line: glucagon-like peptide 1 release enhancers, primary assay, NCI-H716 cell line, NPC library (AID 1117341;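 active = compound raises GLP1 secretion from the human gut endocrine cells, with no numeric limit stated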; note: reference of the scale not given here). The following applies: NCI-H716 cells, at 10 µM, stronger effect = higher value.
Assay [6] can be described thus: HCT116 colon cancer cell growth inhibition, primary screen, CellTiter-Glo luminescence, NPC library (AID 1117342). To be noted: at 20 µM (top of the series).
The nature of assay [7]: CellTiter-Glo luminescent readout of SW480 viability loss, NPC library primary (AID 1117343;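 active = compounds that lower viability of the colon cancer cells in the luminescence readout, with no numeric limit stated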). The following applies: CellTiter-Glo luminescence; at 20 µM (top of the series).
Assay [8] is described as follows: decreased DLD-1 cellular survival, CellTiter-Glo luminescent readout, NPC compound collection, primary HTS (AID 1117346;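 active = compounds that lower survival of DLD-1 colon cancer cells in the luminescence readout, no cutoff given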). The following applies: DLD-1 viability, CellTiter-Glo luminescence; at 20 µM (top of the series).

Activity calls are given as the source filed them.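 Rule for the calls, unless noted: active = compounds that lower survival of HCT116 colon cancer cells in the luminescence readout, no numeric limit stated; inactive = the rest.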

With `CCOC(=O)C(O)c1ccccc1` (stereo unspecified), the nuclear beta-catenin stimulation was 1.9% (inactive) in assay [1] (at 10 µM) and 9.6% in assay [1] (stimulation, at 2 µM). The insulin secretion stimulation in assay [2] is 0% (inactive). The viability decrease in assay [3] is -1.8% (inactive). Further, in assay [4], the tube area decrease was -9.7% (inactive). The GLP1 secretion stimulation in assay [5] was 0.1% (inactive). The inhibition of viability in assay [6] is 1.4% (inactive). Also, the results for the viability decrease (inhibition) in assay [7] and in assay [8] were -10% (inactive) and -2.3% (inactive), respectively.

`O=C(O)c1[nH]n(-c2ccc(S(=O)(=O)O)cc2)c(=O)c1N=Nc1ccc(S(=O)(=O)O)cc1`: the nuclear beta-catenin stimulation in assay [1] (at 10 µM) was 1.7% (inactive); in assay [1] (stimulation, at 2 µM), -1.1%. In addition, the insulin secretion stimulation in assay [2] was 2.7% (inactive). Besides, in assay [3], the viability decrease is -3.9% (inactive). Besides, in assay [4], the tube area decrease is -8.4% (inactive). Further, the GLP1 secretion stimulation in assay [5] was -3% (inactive). Also, the inhibition of viability in assay [6] was 4.2% (inactive). Also, the viability decrease (inhibition) in assay [7] is -14% (inactive); in assay [8], 6.5% (inactive).

With `NC(=O)CC[C@@H](N)C(=O)O`, the nuclear beta-catenin stimulation in assay [1] (at 10 µM) was 2.1% (inactive); in assay [1] (stimulation, at 2 µM), 3.8%. Moreover, the insulin secretion stimulation in assay [2] was -0.7% (inactive). Moreover, the viability decrease in assay [3] was -14.2% (inactive). Besides, the tube area decrease in assay [4] is 15.2% (inactive). Also, in assay [5], the GLP1 secretion stimulation is -0.1% (inactive). Also, in assay [6], the inhibition of viability is 2.55% (inactive). In addition, the values for the viability decrease (inhibition) in assay [7] and in assay [8] were 11.4% (inactive) and -7.9% (inactive), respectively.

Regarding `COc1ccc(S(=O)(=O)N2c3ccc(Cl)cc3[C@@](O)(c3ccccc3Cl)[C@H]2C(=O)N2CCC[C@@H]2C(N)=O)cc1OC`, the nuclear beta-catenin stimulation is 0.6% (inactive) in assay [1] (at 10 µM) and -0.8% in assay [1] (stimulation, at 2 µM). The insulin secretion stimulation in assay [2] was 2.35% (inactive). Also, the viability decrease in assay [3] was 47.7% (inactive). Further, the tube area decrease in assay [4] was -23.5% (inactive). Further, the GLP1 secretion stimulation in assay [5] was -0.7% (inactive). In addition, the inhibition of viability in assay [6] was 34% (inactive). Moreover, the figures for the viability decrease (inhibition) in assay [7] and in assay [8] were 0.4% (inactive) and 4.6% (inactive), respectively.

As for `Nc1ccc(O)cc1`, the nuclear beta-catenin stimulation in assay [1] (at 10 µM) is 18.2% (inactive); in assay [1] (stimulation, at 2 µM), 2%. In addition, in assay [2], the insulin secretion stimulation is 1% (inactive). Also, the viability decrease in assay [3] was 99.1% (active). Also, the tube area decrease in assay [4] is 60.9% (active). The GLP1 secretion stimulation in assay [5] is -3.8% (inactive). Besides, in assay [6], the inhibition of viability was 99.3% (active). Also, the viability decrease (inhibition) in assay [7] was 102% (active); in assay [8], 62.6% (active).

For `Cc1ccccc1N1CCN(CCc2nnc3n2CCCC3)CC1`, the nuclear beta-catenin stimulation in assay [1] (at 10 µM) is -0.3% (inactive); in assay [1] (stimulation, at 2 µM), 0%. Besides, the insulin secretion stimulation in assay [2] was 0.9% (inactive). Further, in assay [3], the viability decrease was 25.8% (inactive). Moreover, the tube area decrease in assay [4] was -13.2% (inactive). Moreover, the GLP1 secretion stimulation in assay [5] is 0.9% (inactive). Further, the inhibition of viability in assay [6] was 6.7% (inactive). In addition, the viability decrease (inhibition) in assay [7] was 4.9% (inactive); in assay [8] it was 7.3% (inactive).

Take `Cc1[nH]cnc1-c1ccc(Cl)cc1`: the nuclear beta-catenin stimulation in assay [1] (at 10 µM) was 1.4% (inactive); in assay [1] (stimulation, at 2 µM), 1%. In assay [2], the insulin secretion stimulation was 0.25% (inactive). Besides, the viability decrease in assay [3] was 11.7% (inactive). Moreover, the tube area decrease in assay [4] is -1.2% (inactive). The GLP1 secretion stimulation in assay [5] was 0.1% (inactive). Besides, the inhibition of viability in assay [6] is 17% (inactive). In addition, the viability decrease (inhibition) was -17.6% (inactive) in assay [7] and 3.8% (inactive) in assay [8].

For `O=C(O)c1ccccn1`, the nuclear beta-catenin stimulation is 1.7% (inactive) in assay [1] (at 10 µM) and 0.9% in assay [1] (stimulation, at 2 µM). Further, the insulin secretion stimulation in assay [2] is -0.2% (inactive). In addition, in assay [3], the viability decrease is 31.1% (inactive). In assay [4], the tube area decrease was -6.5% (inactive). In addition, in assay [5], the GLP1 secretion stimulation is 1.3% (inactive). Moreover, in assay [6], the inhibition of viability was -1.6% (inactive). The viability decrease (inhibition) in assay [7] was 10.7% (inactive); in assay [8], 22% (inactive).

For `CC(C)(C)C1CCC(CC2=C(O)c3ccccc3C(=O)C2=O)CC1` (stereo unspecified), the nuclear beta-catenin stimulation in assay [1] (at 10 µM) is 2% (inactive); in assay [1] (stimulation, at 2 µM), -0.5%. Also, in assay [2], the insulin secretion stimulation is -0.2% (inactive). Besides, the viability decrease in assay [3] is 110% (active). Moreover, the tube area decrease in assay [4] was 109% (active). Moreover, the GLP1 secretion stimulation in assay [5] was 5.8% (inactive). For the same molecule, in assay [6], the inhibition of viability is 106% (active). The viability decrease (inhibition) was 140% (active) in assay [7] and 98.4% (active) in assay [8].

As for `C[C@@H](O)[C@H]1C(=O)N2C(C(=O)O)=C(S[C@@H]3CN[C@H](CNS(N)(=O)=O)C3)[C@H](C)[C@H]12`, the nuclear beta-catenin stimulation in assay [1] (at 10 µM) is 2.9% (inactive); in assay [1] (stimulation, at 2 µM), 3%. Further, the insulin secretion stimulation in assay [2] is -0.6% (inactive). Further, the viability decrease in assay [3] was 14% (inactive). Besides, the tube area decrease in assay [4] is -14% (inactive). In assay [5], the GLP1 secretion stimulation is 0.3% (inactive). Also, the inhibition of viability in assay [6] is 25.7% (inactive). The results for the viability decrease (inhibition) in assay [7] and in assay [8] were 3.1% (inactive) and -20.9% (inactive), respectively.

In the case of `Cc1cc(C)c(NC(=O)CN(CC(=O)O)CC(=O)O)c(C)c1Br`, the nuclear beta-catenin stimulation in assay [1] (at 10 µM) was 1.9% (inactive); in assay [1] (stimulation, at 2 µM), 0.6%. Further, the insulin secretion stimulation in assay [2] is 0.25% (inactive). Also, the viability decrease in assay [3] was 29.2% (inactive). Besides, the tube area decrease in assay [4] was -4.1% (inactive). The GLP1 secretion stimulation in assay [5] was -3.7% (inactive). In assay [6], the inhibition of viability was 13.3% (inactive). Also, the viability decrease (inhibition) in assay [7] was 4.7% (inactive); in assay [8], -14.9% (inactive).

`Cc1c(C)c2c(c(C)c1OC(=O)CCC(=O)OCCO)CC[C@@](C)(CCC[C@H](C)CCC[C@H](C)CCCC(C)C)O2`: the nuclear beta-catenin stimulation in assay [1] (at 10 µM) was 0% (inactive); in assay [1] (stimulation, at 2 µM), -0.6%. Further, the insulin secretion stimulation in assay [2] was 0.25% (inactive). The viability decrease in assay [3] was 116% (active). Moreover, in assay [4], the tube area decrease was 17.4% (inactive). For the same molecule, the GLP1 secretion stimulation in assay [5] is 23% (active). Also, in assay [6], the inhibition of viability is 122% (active). In addition, the viability decrease (inhibition) in assay [7] is 157% (active); in assay [8] it was 101% (active).

With `OC[C@H]1O[C@@H]2O[C@H]3[C@H](O)[C@@H](O)[C@@H](O[C@H]4[C@H](O)[C@@H](O)[C@@H](O[C@H]5[C@H](O)[C@@H](O)[C@@H](O[C@H]6[C@H](O)[C@@H](O)[C@@H](O[C@H]7[C@H](O)[C@@H](O)[C@@H](O[C@H]8[C@H](O)[C@@H](O)[C@@H](O[C@H]1[C@H](O)[C@H]2O)O[C@@H]8CO)O[C@@H]7CO)O[C@@H]6CO)O[C@@H]5CO)O[C@@H]4CO)O[C@@H]3CO`, the nuclear beta-catenin stimulation was 0.1% (inactive) in assay [1] (at 10 µM) and 0.5% in assay [1] (stimulation, at 2 µM). In addition, the insulin secretion stimulation in assay [2] was 1.1% (inactive). Besides, the viability decrease in assay [3] was -5.9% (inactive). Moreover, the tube area decrease in assay [4] was 2.3% (inactive). Besides, the GLP1 secretion stimulation in assay [5] was -1.9% (inactive). Moreover, the inhibition of viability in assay [6] is 1.17% (inactive). The viability decrease (inhibition) in assay [7] is 21% (inactive); in assay [8], -3.7% (inactive).

`CN(C)CCOc1ccccc1Cc1ccccc1`: the nuclear beta-catenin stimulation in assay [1] (at 10 µM) was -1.8% (inactive); in assay [1] (stimulation, at 2 µM), 2.3%. Moreover, the insulin secretion stimulation in assay [2] was 22% (active). The viability decrease in assay [3] is -14% (inactive). Also, the tube area decrease in assay [4] is 4.9% (inactive). The GLP1 secretion stimulation in assay [5] was -5.1% (inactive). Moreover, the inhibition of viability in assay [6] was 11.4% (inactive). For the same molecule, the values for the viability decrease (inhibition) in assay [7] and in assay [8] were 34% (inactive) and 0.8% (inactive), respectively.
